Reference: PubChem BioAssay (EPA / NIEHS)
Records with an inconclusive call do not appear. The source made the active and inactive calls. Rule for the calls, unless noted: active = hit-call score of the fitted dose curve at least 0.9, where 1 is the maximum; inconclusive = response in the unintended direction; inactive = score below 0.9.

Key:
[1] = ATG_TAL_CIS: Attagene CIS-FACTORIAL HepG2 Assay for human TAL Basal Promoter (AID 2282966; active = hit-call score of the fitted dose curve at least 0.9, where 1 is the maximum; inactive = score below 0.9;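 note: background control endpoint measuring basal TAL promoter reporter mRNA not a specific factor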); settings: HepG2 Attagene cis-factorial TAL promoter reporter; actives raise or lower the signal
Method in brief: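 Human hepatoma HepG2 cells, transfected with promoter-regulated reporter units, were treated 24 h. Reporter transcript levels, measured through RT-PCR and capillary electrophoresis, were fitted for gain or loss relative to DMSO.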

[2] = ATG_TGFb_CIS: Attagene CIS-FACTORIAL HepG2 Assay for human Transforming Growth Factor (TGF) (AID 2282967; active = hit-call score of the fitted dose curve at least 0.9, where 1 is the maximum; inactive = score below 0.9); settings: HepG2 Attagene CIS TGFb reporter, mRNA transcription; actives raise or lower the signal
Method in brief: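 Endogenous TGFB1-linked transcription factor activity read as reporter mRNA via RT-PCR and capillary electrophoresis, 24 h after dosing transiently transfected HepG2 cells. Gain or loss of signal fitted relative to DMSO.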

[3] = ATG_VDRE_CIS: Attagene CIS-FACTORIAL HepG2 Assay for human Vitamin D Receptor Element (VDRE) (AID 2282968; active = hit-call score of the fitted dose curve at least 0.9, where 1 is the maximum; inactive = score below 0.9); settings: HepG2 VDRE cis-reporter transcription, actives raise or lower the signal
Method in brief: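 Steps: transfect HepG2 with multiple reporter transcription units; dose chemicals 24 h; isolate RNA; RT-PCR; label with 6-FAM primer extension; HpaI digest; capillary electrophoresis. Curves fitted both directions against DMSO.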

[4] = molecular target: X-box-binding protein 1 (Homo sapiens) (UniProt P17861); experiment: ATG_Xbp1_CIS: Attagene CIS-FACTORIAL HepG2 Assay for human X-box Binding Protein 1 (XBP1) (AID 2282972; active = hit-call score of the fitted dose curve at least 0.9, where 1 is the maximum; inactive = score below 0.9); settings: HepG2 XBP1 cis-element reporter, Attagene multiplex; actives raise or lower the signal
Method in brief: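 Reporter transcripts were quantified by RT-PCR with fluorescent primer extension and capillary electrophoresis after 24 h chemical exposure. Cells: transiently transfected HepG2 carrying cis-regulated reporter constructs; data fitted bidirectionally relative to DMSO.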

[5] = molecular target: Estrogen-related receptor gamma (Homo sapiens) (UniProt P62508); experiment: ATG_ERRg_TRANS: Attagene TRANS-FACTORIAL HepG2 Assay for human Estrogen-Related Receptor gamma (ERRg) (AID 2282977); settings: HepG2 Attagene TRANS reporter, ERRg transactivation;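 note: hits increase reporter signal over DMSO so potencies reflect activators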
Method in brief: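 Exogenous NR-Gal4 chimera activity measured as reporter transcript induction after 24 h in transiently transfected HepG2 cells. RNA reverse-transcribed, PCR-amplified, 6-FAM-labelled and resolved by capillary electrophoresis; increase over DMSO baseline.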

[6] = molecular target: Oxysterols receptor LXR-beta (Homo sapiens) (UniProt P55055); experiment: ATG_LXRb_TRANS: Attagene TRANS-FACTORIAL HepG2 Assay for human Liver X Receptor beta (LXRb) (AID 2282981); settings: HepG2 Attagene TRANS GAL4-LXRb reporter, mRNA
Method in brief: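 Measures induction of a Gal4-driven reporter transcript in HepG2 cells expressing an exogenous LXRb-Gal4 fusion. Cells are exposed to compound for 24 h before RNA isolation and RT-PCR with capillary electrophoresis detection.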

[7] = ATG_M_06_TRANS: Attagene TRANS-FACTORIAL HepG2 Assay for M06 Transcription Factor (Internal Marker) (AID 2282983); settings: HepG2 Attagene TRANS M06 internal marker reporter
Method in brief: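 Multi-reporter-transfected HepG2, 24 h treatment; reporter transcripts quantified via RT-PCR, primer-extension labelling and CE. DMSO-normalized gain-of-signal fit.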

[8] = ATG_M_32_TRANS: Attagene TRANS-FACTORIAL HepG2 Assay for M32 Transcription Factor (Internal Marker) (AID 2282984); settings: HepG2 Attagene TRANS M32 internal marker reporter
Method in brief: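 After 24 h dosing of transfected HepG2 cells, total RNA was reverse-transcribed, reporter sequences PCR-amplified, 6-FAM labelled by primer extension and HpaI-digested before capillary electrophoresis. Signal increase over DMSO was fitted.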

[9] = molecular target: Transcriptional activator Myb (Homo sapiens) (UniProt P10242); experiment: ATG_Myb_CIS: Attagene CIS-FACTORIAL HepG2 Assay for human Myeloblastosis (Myb) Proto-Oncogene Transcription Factor (AID 2282986; active = hit-call score of the fitted dose curve at least 0.9, where 1 is the maximum; inactive = score below 0.9); settings: HepG2 Attagene CIS-FACTORIAL Myb reporter transcription; actives raise or lower the signal
Method in brief: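 In this HepG2 transient-transfection format, cis-regulated reporter mRNA is quantified 24 h post-dosing by RT-PCR with capillary electrophoresis, fitted bidirectionally to DMSO baseline.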

[10] = molecular target: Bile acid receptor (Homo sapiens) (UniProt Q96RI1); experiment: ATG_FXR_TRANS: Attagene TRANS-FACTORIAL HepG2 Assay for Farnesoid X Receptor (FXR) (AID 2282979); settings: HepG2 Attagene TRANS FXR-GAL4 reporter transcription;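 note: hits raise reporter mRNA above DMSO so AC50 marks FXR activation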
Method in brief: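 After 24 h chemical treatment of transfected HepG2 cells, GAL4-UAS reporter transcripts driven by an exogenous FXR-GAL4 fusion were measured by RT-PCR and capillary electrophoresis. Increases over DMSO were fitted.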

[11] = molecular target: Nuclear receptor subfamily 4 group A member 2 (Homo sapiens) (UniProt P43354); experiment: ATG_NURR1_TRANS: Attagene TRANS-FACTORIAL HepG2 Assay for human Nuclear Receptor Related Protein 1 (NURR1) (AID 2282985); settings: HepG2 Attagene TRANS reporter, mRNA readout
Method in brief: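 Chimeric NR-Gal4 fusion activity measured in HepG2 after 24 h treatment. Reporter transcripts detected by RT-PCR and capillary electrophoresis fluorescence; positive-direction curve fitting against DMSO.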

[12] = molecular target: Nuclear receptor subfamily 1 group I member 3 (Homo sapiens) (UniProt Q14994); experiment: ATG_CAR_TRANS: Attagene TRANS-FACTORIAL HepG2 Assay for human Constitutive Androstane Receptor (CAR) (AID 2282969); settings: HepG2 Attagene TRANS-FACTORIAL CAR reporter;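 note: activators raise reporter mRNA above DMSO so AC50 marks induction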
Method in brief: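 Steps: transient transfection of HepG2 with multiple GAL4-UAS reporter units; 24 h compound incubation; RNA isolation, RT-PCR, 6-FAM primer extension, HpaI digest; capillary electrophoresis. Gain-of-signal relative to DMSO negative control.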

[13] = ATG_M_19_TRANS: Attagene TRANS-FACTORIAL HepG2 Assay for M19 Transcription Factor (Internal Marker) (AID 2282974); settings: HepG2 Attagene TRANS-FACTORIAL M19 internal marker reporter
Method in brief: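 Using RT-PCR and capillary electrophoresis, reporter mRNA from transiently transfected human HepG2 cells was quantified following 24 h exposure; activity was fitted in the positive direction against DMSO.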

[14] = molecular target: Oxysterols receptor LXR-alpha (Homo sapiens) (UniProt Q13133); experiment: ATG_LXRa_TRANS: Attagene TRANS-FACTORIAL HepG2 Assay for human Liver X Receptor alpha (LXRa) (AID 2282980); settings: HepG2 Attagene TRANS reporter, LXRa transactivation
Method in brief: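 In this multiplexed TRANS system, compounds act on HepG2 cells carrying GAL4-UAS reporter units and a receptor-GAL4 fusion for 24 h. Induced reporter RNA is amplified, fluorescently labelled and sized by capillary electrophoresis, with DMSO as baseline.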

[15] = molecular target: Androgen receptor (Homo sapiens) (UniProt P10275); experiment: ATG_AR_TRANS: Attagene TRANS-FACTORIAL HepG2 Assay for human Androgen Receptor (AR) (AID 2282973); settings: HepG2 Attagene TRANS-FACTORIAL AR reporter transcription
Method in brief: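 Chimeric nuclear receptor–Gal4 activity was assessed in human HepG2 hepatocytes after 24 h chemical dosing. Induced reporter mRNA was detected via labelled RT-PCR fragments on capillary electrophoresis, and gain of signal was analysed against DMSO.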

[16] = ATG_GAL4_TRANS: Attagene TRANS-FACTORIAL HepG2 Assay for GAL4 (Internal Marker) (AID 2282976); settings: HepG2 Attagene TRANS GAL4 internal marker reporter
Method in brief: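 Liver HepG2 line bearing multiplexed GAL4-UAS reporter constructs; 24 h chemical treatment. Transcripts were quantified as fluorescent fragments on capillary electrophoresis after RT-PCR and HpaI cut, with activity fitted upward from DMSO.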

[17] = molecular target: Hepatocyte nuclear factor 4-alpha (Homo sapiens) (UniProt P41235); experiment: ATG_HNF4a_TRANS: Attagene TRANS-FACTORIAL HepG2 Assay for human Hepatocyte Nuclear Factor 4 alpha (HNF4a) (AID 2282982); settings: HepG2 HNF4a transactivation reporter, mRNA readout
Method in brief: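 In this trans-factorial format, a chimeric HNF4a-GAL4 fusion drives a GAL4-UAS reporter in transfected HepG2 liver cells. After 24 h treatment, reporter mRNA induction is measured by RT-PCR with capillary electrophoresis, relative to DMSO.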

Measured: outcome

Chain of X-box-binding protein 1 (Homo sapiens) (P17861 whole entry, looked up): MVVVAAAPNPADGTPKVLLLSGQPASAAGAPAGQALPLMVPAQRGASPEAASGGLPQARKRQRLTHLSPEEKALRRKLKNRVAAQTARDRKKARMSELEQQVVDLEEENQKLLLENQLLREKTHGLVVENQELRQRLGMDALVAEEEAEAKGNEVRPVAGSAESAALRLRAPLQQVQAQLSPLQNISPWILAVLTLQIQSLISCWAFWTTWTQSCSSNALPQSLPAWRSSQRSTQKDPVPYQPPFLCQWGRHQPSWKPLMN
Chain of Nuclear receptor subfamily 1 group I member 3 (Homo sapiens) (Q14994 whole entry, looked up, the tested form may be a part): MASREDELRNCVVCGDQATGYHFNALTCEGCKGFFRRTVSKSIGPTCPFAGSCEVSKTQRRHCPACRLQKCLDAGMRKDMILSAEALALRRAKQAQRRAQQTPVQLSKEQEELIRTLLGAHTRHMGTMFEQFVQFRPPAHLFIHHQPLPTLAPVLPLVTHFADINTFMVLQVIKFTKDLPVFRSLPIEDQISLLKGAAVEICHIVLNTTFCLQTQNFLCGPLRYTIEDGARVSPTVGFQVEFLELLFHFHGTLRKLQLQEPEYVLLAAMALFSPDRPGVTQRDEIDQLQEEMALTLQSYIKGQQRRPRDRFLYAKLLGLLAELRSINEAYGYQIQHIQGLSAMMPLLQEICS
Chain of Androgen receptor (Homo sapiens) (P10275 whole entry, looked up, the tested form may be a part): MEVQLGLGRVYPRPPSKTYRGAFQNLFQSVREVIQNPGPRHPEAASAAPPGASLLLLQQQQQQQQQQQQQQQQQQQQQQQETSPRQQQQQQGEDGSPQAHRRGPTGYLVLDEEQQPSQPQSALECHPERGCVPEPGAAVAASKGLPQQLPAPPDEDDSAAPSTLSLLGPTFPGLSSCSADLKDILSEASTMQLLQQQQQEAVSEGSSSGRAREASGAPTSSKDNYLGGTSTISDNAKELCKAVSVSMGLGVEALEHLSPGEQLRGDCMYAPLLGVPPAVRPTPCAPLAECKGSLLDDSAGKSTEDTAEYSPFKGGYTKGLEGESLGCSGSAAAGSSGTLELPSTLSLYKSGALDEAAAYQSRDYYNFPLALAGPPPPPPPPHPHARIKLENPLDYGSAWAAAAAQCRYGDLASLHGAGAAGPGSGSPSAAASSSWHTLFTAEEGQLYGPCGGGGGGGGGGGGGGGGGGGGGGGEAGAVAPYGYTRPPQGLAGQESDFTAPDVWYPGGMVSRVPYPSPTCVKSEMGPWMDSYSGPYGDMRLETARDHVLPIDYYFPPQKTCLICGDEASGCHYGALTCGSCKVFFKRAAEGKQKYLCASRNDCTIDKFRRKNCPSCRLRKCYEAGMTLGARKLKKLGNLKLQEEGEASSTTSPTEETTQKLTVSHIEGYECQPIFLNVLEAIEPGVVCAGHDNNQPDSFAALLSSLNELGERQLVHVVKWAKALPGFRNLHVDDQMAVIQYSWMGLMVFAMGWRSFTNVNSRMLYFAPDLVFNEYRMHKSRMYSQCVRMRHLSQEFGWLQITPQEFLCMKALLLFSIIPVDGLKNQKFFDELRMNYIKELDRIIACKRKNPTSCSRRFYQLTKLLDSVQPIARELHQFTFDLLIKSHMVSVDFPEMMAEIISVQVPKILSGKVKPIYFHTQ
Chain of Oxysterols receptor LXR-beta (Homo sapiens) (P55055 whole entry, looked up, the tested form may be a part): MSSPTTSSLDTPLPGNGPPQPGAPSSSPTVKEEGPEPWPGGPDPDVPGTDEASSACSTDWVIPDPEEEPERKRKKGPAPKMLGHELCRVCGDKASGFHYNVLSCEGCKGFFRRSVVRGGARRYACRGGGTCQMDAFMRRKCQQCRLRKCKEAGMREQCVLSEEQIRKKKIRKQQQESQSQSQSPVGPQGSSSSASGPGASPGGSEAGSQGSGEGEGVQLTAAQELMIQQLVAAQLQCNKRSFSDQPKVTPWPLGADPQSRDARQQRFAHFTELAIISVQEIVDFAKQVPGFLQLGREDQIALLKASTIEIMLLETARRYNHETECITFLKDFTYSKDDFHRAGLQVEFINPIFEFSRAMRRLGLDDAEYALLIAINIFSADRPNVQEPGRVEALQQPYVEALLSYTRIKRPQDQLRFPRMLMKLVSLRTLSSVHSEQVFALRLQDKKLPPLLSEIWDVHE
Chain of Nuclear receptor subfamily 4 group A member 2 (Homo sapiens) (P43354 whole entry, looked up, the tested form may be a part): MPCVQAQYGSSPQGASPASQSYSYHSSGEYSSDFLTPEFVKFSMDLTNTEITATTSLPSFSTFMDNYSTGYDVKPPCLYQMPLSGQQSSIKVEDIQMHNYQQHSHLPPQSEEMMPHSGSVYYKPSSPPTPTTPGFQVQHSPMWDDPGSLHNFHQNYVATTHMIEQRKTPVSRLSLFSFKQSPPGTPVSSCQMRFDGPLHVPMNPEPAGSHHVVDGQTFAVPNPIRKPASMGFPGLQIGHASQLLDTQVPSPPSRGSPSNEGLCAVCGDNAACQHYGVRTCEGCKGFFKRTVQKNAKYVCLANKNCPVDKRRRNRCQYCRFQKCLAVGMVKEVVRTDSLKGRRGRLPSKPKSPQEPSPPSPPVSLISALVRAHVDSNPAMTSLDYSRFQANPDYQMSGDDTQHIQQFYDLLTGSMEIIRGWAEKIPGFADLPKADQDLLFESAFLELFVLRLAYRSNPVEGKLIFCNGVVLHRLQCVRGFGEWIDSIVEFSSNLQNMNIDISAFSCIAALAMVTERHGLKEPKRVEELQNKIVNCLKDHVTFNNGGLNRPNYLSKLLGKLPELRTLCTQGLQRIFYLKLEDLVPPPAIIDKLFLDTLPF
Chain of Transcriptional activator Myb (Homo sapiens) (P10242 whole entry, looked up): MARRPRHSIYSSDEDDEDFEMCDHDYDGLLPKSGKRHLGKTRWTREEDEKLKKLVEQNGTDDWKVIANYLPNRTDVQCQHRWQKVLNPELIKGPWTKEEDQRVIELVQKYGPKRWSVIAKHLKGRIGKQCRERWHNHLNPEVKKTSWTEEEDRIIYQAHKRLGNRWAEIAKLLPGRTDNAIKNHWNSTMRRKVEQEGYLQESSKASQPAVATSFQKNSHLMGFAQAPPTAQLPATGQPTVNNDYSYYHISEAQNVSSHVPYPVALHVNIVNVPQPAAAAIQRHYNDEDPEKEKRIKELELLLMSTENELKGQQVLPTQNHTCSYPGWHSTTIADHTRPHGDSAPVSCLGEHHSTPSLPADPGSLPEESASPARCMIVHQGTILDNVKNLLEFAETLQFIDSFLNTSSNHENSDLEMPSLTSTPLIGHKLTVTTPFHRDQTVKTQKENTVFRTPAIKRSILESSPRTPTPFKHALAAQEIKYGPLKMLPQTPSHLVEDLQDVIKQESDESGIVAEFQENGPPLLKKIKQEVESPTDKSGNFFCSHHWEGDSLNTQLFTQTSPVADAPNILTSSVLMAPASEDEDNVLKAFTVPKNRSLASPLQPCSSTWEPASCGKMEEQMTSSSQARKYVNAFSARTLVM
Chain of Hepatocyte nuclear factor 4-alpha (Homo sapiens) (P41235 whole entry, looked up, the tested form may be a part): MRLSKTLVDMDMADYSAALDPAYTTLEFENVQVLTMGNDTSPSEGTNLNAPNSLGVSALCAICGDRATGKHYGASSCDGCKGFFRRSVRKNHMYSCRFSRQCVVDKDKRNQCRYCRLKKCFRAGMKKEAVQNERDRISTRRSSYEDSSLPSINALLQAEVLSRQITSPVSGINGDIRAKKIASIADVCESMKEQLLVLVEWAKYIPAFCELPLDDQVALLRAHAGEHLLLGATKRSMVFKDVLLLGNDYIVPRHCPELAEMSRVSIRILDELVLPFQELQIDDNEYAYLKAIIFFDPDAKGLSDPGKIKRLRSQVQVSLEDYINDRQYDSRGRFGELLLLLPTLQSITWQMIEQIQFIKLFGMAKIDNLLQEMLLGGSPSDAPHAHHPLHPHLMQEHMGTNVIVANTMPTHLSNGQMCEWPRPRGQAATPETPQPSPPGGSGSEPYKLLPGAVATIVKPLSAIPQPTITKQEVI
Chain of Oxysterols receptor LXR-alpha (Homo sapiens) (Q13133 whole entry, looked up, the tested form may be a part): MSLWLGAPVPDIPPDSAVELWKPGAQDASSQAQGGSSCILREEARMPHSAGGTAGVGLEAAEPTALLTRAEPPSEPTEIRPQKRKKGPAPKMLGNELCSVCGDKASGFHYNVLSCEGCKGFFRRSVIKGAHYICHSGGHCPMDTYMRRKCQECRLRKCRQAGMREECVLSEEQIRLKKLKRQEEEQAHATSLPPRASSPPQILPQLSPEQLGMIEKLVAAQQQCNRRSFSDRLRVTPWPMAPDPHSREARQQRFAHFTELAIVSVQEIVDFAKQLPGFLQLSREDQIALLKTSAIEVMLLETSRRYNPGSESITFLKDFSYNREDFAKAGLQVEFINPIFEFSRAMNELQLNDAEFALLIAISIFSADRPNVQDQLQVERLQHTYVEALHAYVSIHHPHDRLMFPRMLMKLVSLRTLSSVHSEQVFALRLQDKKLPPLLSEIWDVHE
Chain of Bile acid receptor (Homo sapiens) (Q96RI1 whole entry, looked up, the tested form may be a part): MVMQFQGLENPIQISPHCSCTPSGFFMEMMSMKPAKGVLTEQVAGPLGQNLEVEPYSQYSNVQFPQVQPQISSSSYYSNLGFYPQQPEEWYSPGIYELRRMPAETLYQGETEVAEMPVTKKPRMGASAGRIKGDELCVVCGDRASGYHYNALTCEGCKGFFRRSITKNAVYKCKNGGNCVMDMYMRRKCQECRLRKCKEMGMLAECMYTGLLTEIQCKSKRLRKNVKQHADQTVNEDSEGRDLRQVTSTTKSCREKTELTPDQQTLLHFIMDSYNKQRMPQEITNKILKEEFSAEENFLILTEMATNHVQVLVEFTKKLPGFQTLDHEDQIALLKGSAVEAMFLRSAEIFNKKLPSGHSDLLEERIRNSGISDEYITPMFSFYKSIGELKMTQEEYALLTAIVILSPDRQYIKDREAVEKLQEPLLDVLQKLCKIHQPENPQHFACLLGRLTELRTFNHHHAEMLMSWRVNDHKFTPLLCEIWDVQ

CC(C)OC(=O)Nc1ccccc1
inactive: [1] | [2] | [3] | [4] | [5] | [6] | [7] | [8] | [9]

ClC1(Cl)C2(Cl)C3(Cl)C4(Cl)C(Cl)(Cl)C5(Cl)C3(Cl)C1(Cl)C5(Cl)C24Cl (centres undefined)
inactive: [1] | [2] | [3] | [4] | [5] | [10] | [7] | [11] | [9]

O=C1CCCN1
inactive: [1] | [2] | [12] | [4] | [13] | [10] | [14] | [7] | [9]

CCOP(=O)(CN(CCO)CCO)OCC
inactive: [1] | [2] | [3] | [4] | [7] | [8] | [11] | [9]

CCCCCCCCc1ccc(O)cc1
inactive: [1] | [2] | [12] | [4] | [15] | [13] | [16] | [6] | [17] | [7] | [8] | [11] | [9]

CN(CCCC(=O)c1cccnc1)N=O
inactive: [1] | [2] | [12] | [4] | [15] | [13] | [14] | [17] | [7] | [8] | [9]
